SMILES strings stand for the structures. The source made the active and inactive calls. Unless noted, how the calls were made is not given here.

For assay [1], the system named is Wnt5a (protein binding on small-molecule microarray). The experiment in a line: small molecules binding Wnt5a protein – biophysical, small-molecule microarray, 635/667 nm fluorescence, primary screen (AID 1142).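 Further: fluorescence read at 667 nm with signal to noise per printed feature.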 To be noted: 635 nm fluorescence, higher = more signal.
Assay [2] in a line: ATP-based viability of Huh7 replicon cells – cell-based, CellTiter-Glo luminescence, basal, 48 h, cytotoxicity control for HCV replication inhibitor project, primary screen (AID 1143).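 Further: Huh7 hepatoma cells carrying a hepatitis C replication reporter with no stimulus; test concentration not given here.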 To be noted: higher = more signal, called active from +8 up or from −8 down. On the technique in general: In antiviral work, replicon cells carry a viral genome segment that copies itself.
A short description of assay [3]: Pseudomonas biofilm growth suppression – PAO1 strain, BacTiter-Glo luminescence, LB-PBS, primary screen (AID 1144). To be noted: P. aeruginosa PAO1 biofilm, 12 h, higher = more signal.
Assay [4] can be described thus: basal CRE-LacZ reporter activity in PC12 – cell-based, unstimulated, primary screen (AID 1145). As to conditions: no forskolin, luminescence, 4.5 h, higher = more signal, called active from +8 up or from −8 down.
Assay [5] can be described thus: forskolin-driven CRE-LacZ activity in PC12 – cell-based, CRE-LacZ reporter, forskolin-stimulated, primary screen (AID 1146).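 Further: PC12 cells with 6xCRE LacZ reporter stimulated by forskolin 10 µM; beta-galactosidase reporter signal reflecting CREB driven transcription.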 To be noted: luminescence, 4.5 h, higher = more signal, called active from +8 up or from −8 down.
Assay [6] has as its target Streptavidin (Streptomyces avidinii) (UniProt P22629). The assay can be described thus: compounds binding control protein streptavidin – biophysical, small-molecule microarray, 635/667 nm fluorescence, artefact control for SMM compound annotation, primary screen (AID 1147).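 Further: signal reflects streptavidin binding to arrayed compounds as a control protein.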 As to conditions: higher = more signal.
A short description of assay [7]: probe aInhba binding on compound microarray – biochemical, small-molecule microarray, 635/667 nm fluorescence, primary screen (AID 1148).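 Further: score merges 667nm spot fluorescence with signal-to-noise for antibody binding to printed compounds.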 As to conditions: higher = more signal.
For assay [8], the target named is Torsin-1A (Homo sapiens) (UniProt O14656). The assay can be described thus: TOR1A wild-type binding on microarray – cell lysate, small-molecule microarray, lysate, 635/667 nm, primary screen (AID 1149). To be noted: COS7 hTOR1A-WT lysate, 635 nm fluorescence, higher = more signal.
Assay [9] has the same target. The experiment in a line: torsin A mutant lysate binding on microarrays – cell lysate, small-molecule microarray, COS7 lysate, 635/667 nm fluorescence, primary screen (AID 1150).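 Further: score pools 667 nm emission and signal to noise measuring lysate protein binding.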 As to conditions: COS7 hTOR1A mutant lysate, 635 nm fluorescence, higher = more signal.
Assay [10] relates to Sonic hedgehog protein (Shh). The assay can be described thus: Sonic hedgehog microarray binding compounds – biochemical, small-molecule microarray, 635/667 nm fluorescence, primary screen (AID 1151).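 Further: Shh protein binding to compounds spotted on small-molecule microarray slides; score combines spot fluorescence intensity with signal-to-noise across triplicate slides.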 As to conditions: 635 nm fluorescence, higher = more signal.
Assay [11] in a line: optical density shifts of acrAB sulA E. coli – strain DRC41, OD650, 48 h, E. coli filamentation inducer project, primary screen (AID 1152).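 Further: E. coli MC1000 strain DRC41 lacking acrAB efflux pump and sulA.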 As to conditions: higher = more signal, called active from +8 up or from −8 down.
Assay [12] in a line: probe aLefty1 binding on compound microarray – biochemical, small-molecule microarray, 635/667 nm fluorescence, primary screen (AID 1153).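 Further: score merges spot fluorescence with signal-to-noise ratio from the scanned slide images.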 As to conditions: higher = more signal.
The nature of assay [13]: plasmodial surface anion channel blockers, osmotic lysis – cell-based, P. falciparum Indochina, OD700, 1 h, primary screen (AID 1154). To be noted: P. falciparum Indochina infected RBC osmotic lysis, higher = more signal, called active from +8 up or from −8 down.
Assay [14] can be described thus: plasmodial surface anion channel blockers, osmotic lysis – cell-based, P. falciparum Indochina, OD700, 2 h, primary screen (AID 1155).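 Further: lysis reports solute entry through the parasite surface anion channel PSAC.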 To be noted: P. falciparum Indochina infected erythrocytes, higher = more signal, called active from +8 up or from −8 down.
Assay [15] can be described thus: changes in parasitized red cell lysis, either direction – P. falciparum Indochina, OD700, 3 h, PSAC antagonist project, primary screen (AID 1156). As to conditions: P. falciparum-infected erythrocytes, osmotic lysis, higher = more signal, called active from +8 up or from −8 down.
Assay [16] can be described thus: plasmodial surface anion channel blockers, osmotic lysis – cell-based, P. falciparum Indochina, OD700, 18 h, primary screen (AID 1157). To be noted: P. falciparum Indochina infected erythrocytes, osmotic lysis OD700, 18 h; higher = more signal, called active from +8 up or from −8 down.
The nature of assay [17]: S6 kinase pathway phospho-S6 level changes – cell-based, A549, cytoblot, luminescence, serum-stimulated, primary screen (AID 1158).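 Further: serum-stimulated A549 lung adenocarcinoma cells; signal is phosphorylated S6 detected by cytoblot immunostaining with HRP secondary.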 As to conditions: 5 h, higher = more signal.
Assay [18] has as its target NADPH oxidase 2 (Homo sapiens) (UniProt P04839). The assay can be described thus: compounds shifting NOX2 Amplex Red fluorescence – cell-based, HEK293-NOX2, PMA-stimulated, NOX inhibitor project, primary screen (AID 1159). Further: test concentration not given here. To be noted: 45 min, higher = more signal, called active from +8 up or from −8 down.
The target in assay [19] is NADPH oxidase 4 (Homo sapiens) (UniProt Q9NPH5). The experiment in a line: compounds shifting NOX4 Amplex Red fluorescence – cell-based, HEK293-NOX4, tetracycline-induced, NOX inhibitor project, primary screen (AID 1160). To be noted: HEK293-NOX4, Amplex Red H2O2 fluorescence, 45 min; higher = more signal, called active from +8 up or from −8 down.
Assay [20] deals with NADPH oxidase 5 (Homo sapiens) (UniProt Q96PH1). The experiment in a line: compounds shifting NOX5 Amplex Red fluorescence – cell-based, HEK293-NOX5, NOX inhibitor project, primary screen (AID 1161). To be noted: HEK293-NOX5, ionomycin, 45 min, higher = more signal.
NADPH oxidase 5 (Homo sapiens), sequence (Q96PH1 whole entry, looked up): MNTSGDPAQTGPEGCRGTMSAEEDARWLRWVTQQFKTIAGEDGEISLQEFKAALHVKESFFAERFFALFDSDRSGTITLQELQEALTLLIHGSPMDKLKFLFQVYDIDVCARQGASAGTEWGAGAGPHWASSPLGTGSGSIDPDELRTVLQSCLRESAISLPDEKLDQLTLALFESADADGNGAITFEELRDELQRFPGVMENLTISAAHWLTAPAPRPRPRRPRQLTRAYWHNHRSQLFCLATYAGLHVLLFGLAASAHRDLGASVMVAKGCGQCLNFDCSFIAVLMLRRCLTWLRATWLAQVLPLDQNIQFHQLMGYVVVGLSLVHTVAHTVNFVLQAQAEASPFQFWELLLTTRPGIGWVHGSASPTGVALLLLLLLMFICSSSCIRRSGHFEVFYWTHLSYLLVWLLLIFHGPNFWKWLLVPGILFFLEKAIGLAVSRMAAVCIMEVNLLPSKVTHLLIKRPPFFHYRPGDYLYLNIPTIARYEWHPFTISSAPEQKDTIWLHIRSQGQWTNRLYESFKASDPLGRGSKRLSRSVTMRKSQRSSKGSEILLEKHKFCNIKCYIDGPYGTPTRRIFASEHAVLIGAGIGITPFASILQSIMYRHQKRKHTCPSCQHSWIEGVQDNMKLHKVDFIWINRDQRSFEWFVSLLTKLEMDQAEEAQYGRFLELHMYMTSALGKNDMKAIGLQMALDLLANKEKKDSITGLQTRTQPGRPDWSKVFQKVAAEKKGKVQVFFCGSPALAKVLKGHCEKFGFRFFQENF

NADPH oxidase 2 (Homo sapiens), sequence (P04839 whole entry, looked up): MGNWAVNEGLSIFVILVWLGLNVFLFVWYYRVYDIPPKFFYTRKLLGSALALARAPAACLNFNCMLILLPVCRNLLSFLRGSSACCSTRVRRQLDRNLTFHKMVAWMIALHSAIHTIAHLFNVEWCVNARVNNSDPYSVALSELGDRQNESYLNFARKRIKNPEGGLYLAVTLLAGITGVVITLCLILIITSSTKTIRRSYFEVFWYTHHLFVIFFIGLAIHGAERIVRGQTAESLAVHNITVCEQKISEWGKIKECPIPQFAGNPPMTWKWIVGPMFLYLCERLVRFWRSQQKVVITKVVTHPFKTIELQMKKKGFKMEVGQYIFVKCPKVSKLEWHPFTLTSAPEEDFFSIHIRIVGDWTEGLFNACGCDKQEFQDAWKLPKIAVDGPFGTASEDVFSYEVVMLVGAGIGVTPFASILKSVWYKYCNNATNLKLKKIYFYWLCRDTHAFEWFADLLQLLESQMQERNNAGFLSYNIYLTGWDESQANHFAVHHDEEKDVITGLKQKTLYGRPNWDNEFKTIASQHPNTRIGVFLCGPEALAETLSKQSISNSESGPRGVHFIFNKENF
Torsin-1A (Homo sapiens), sequence (O14656 whole entry, looked up): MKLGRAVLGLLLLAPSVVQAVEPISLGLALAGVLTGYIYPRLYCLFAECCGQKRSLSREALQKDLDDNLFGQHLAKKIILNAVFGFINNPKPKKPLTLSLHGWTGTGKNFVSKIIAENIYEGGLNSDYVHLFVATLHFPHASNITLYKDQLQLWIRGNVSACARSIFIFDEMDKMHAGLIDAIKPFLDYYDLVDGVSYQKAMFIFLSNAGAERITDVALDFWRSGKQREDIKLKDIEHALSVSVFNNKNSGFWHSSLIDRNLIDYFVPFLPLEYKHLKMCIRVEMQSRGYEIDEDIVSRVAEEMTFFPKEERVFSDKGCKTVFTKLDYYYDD
NADPH oxidase 4 (Homo sapiens), sequence (Q9NPH5 whole entry, looked up): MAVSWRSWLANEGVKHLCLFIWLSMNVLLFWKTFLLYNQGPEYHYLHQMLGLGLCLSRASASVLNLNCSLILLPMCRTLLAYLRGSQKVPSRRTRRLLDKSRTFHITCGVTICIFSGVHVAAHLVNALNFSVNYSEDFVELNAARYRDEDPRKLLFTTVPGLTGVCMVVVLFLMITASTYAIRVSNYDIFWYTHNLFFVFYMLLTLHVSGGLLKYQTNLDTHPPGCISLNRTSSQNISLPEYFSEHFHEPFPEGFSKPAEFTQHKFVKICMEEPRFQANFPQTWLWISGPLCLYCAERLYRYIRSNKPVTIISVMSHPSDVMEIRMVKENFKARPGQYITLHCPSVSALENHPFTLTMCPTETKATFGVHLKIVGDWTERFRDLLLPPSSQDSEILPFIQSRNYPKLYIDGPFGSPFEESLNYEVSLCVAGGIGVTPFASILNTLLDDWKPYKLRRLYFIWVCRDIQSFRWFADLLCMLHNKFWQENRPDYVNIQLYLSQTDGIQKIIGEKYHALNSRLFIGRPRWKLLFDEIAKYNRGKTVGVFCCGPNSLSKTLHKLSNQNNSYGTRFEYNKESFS
Streptavidin (Streptomyces avidinii), sequence (P22629 whole entry, looked up): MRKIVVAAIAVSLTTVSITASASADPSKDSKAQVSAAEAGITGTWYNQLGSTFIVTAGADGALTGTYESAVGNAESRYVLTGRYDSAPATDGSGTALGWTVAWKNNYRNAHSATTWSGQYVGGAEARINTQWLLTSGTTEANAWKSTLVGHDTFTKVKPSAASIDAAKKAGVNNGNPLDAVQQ

In the case of `C=CCNC(=O)[C@H]1[C@@H]2C(=O)O[C@@H](c3ccccc3)[C@@H](c3ccccc3)N2[C@@H](c2ccc(O)cc2)[C@]12C(=O)Nc1ccc(C#CCC(C(=O)OC)C(=O)OC)cc12`, the composite z-score in [1] is -0.223; in assay [6], -0.419; in assay [7], -0.0762; with Torsin-1A (Homo sapiens) [8] it was 0.685; in the assay with Torsin-1A (Homo sapiens) [9], 0.449; in assay [10] it was 0.414. The compound also had a composite z-score in assay [12] of -0.188. Also, the z-score in assay [2] was 0.15 (inactive); in assay [3] it was 0.278 (inactive); in assay [4] it was -0.471 (inactive); in [5], 0.0988 (inactive); in assay [11], 0.824 (inactive); in assay [13], 8.47 (active). For the same compound, the z-score in assay [14] was 1.51 (inactive); in assay [15] it was 0.416 (inactive); in [16] it was 0.432 (inactive); in assay [17], 0.0591; in [18] it was 1.82 (inactive); in assay [19] it was 0.194 (inactive). The z-score in [20] was found to be 1.93.
In the case of `C=CCNC(=O)[C@H]1[C@@H]2C(=O)O[C@@H](c3ccccc3)[C@@H](c3ccccc3)N2[C@@H](c2ccc(OCCO)cc2)[C@]12C(=O)Nc1ccc(C#Cc3ccc(OC)cc3)cc12`, the composite z-score was found to be 0.4 in assay [1]; 0.918 in assay [6]; 0.165 in [7]; 0.44 in the assay with Torsin-1A (Homo sapiens) [8]; 0.471 in the assay with Torsin-1A (Homo sapiens) [9]; 0.974 in [10]. Moreover, the composite z-score in [12] was -0.248. Besides, the z-score in assay [2] was -3.41 (inactive); in [3] it was -0.832 (inactive); in assay [4], 0.478 (inactive); in [5], 0.237 (inactive); in assay [11], -0.0405 (inactive); in [13], 3.42 (inactive). Moreover, the z-score in assay [14] is 2.19 (inactive); in [15], 0.866 (inactive); in [16], 1.4 (inactive); in assay [17], -0.0157; in assay [18] it was 0.87 (inactive); in assay [19], 0.34 (inactive). Also, the z-score in assay [20] was 1.43.
As for `C=CCNC(=O)[C@H]1[C@@H]2C(=O)O[C@@H](c3ccccc3)[C@@H](c3ccccc3)N2[C@@H](c2ccc(OCCO)cc2)[C@]12C(=O)N(C(=O)OCCOC)c1ccc(C#CCC(C(=O)OC)C(=O)OC)cc12`, the composite z-score was 1.12 in [1]; 1.26 in [6]; 0.389 in assay [7]; 0.77 in the assay with Torsin-1A (Homo sapiens) [8]; 0.944 with Torsin-1A (Homo sapiens) [9]; 1.96 in assay [10]. This compound also displayed a composite z-score in assay [12] of 0.123. Further, the z-score in assay [2] is -1.17 (inactive); in assay [3], 0.0229 (inactive); in assay [4] it was 0.0614 (inactive); in assay [5], -0.228 (inactive); in assay [11] it was -0.335 (inactive); in [13], 4.28 (inactive). For the same compound, the z-score was 1.28 (inactive) in assay [14]; 0.743 (inactive) in assay [15]; 0.656 (inactive) in assay [16]; -0.116 in [17]; 1.64 (inactive) in assay [18]; 0.791 (inactive) in assay [19]. Also, the z-score in [20] was determined as 0.621.
As for `COC(=O)[C@]1(Cc2ccccc2CN=[N+]=[N-])N=C(c2ccc(OCCCO)cc2)O[C@@H]1c1ccccc1N=[N+]=[N-]`, the composite z-score in assay [1] is 0.786; in assay [6] it was -0.174; in [7] it was 0.0082; with Torsin-1A (Homo sapiens) [8], -0.0005; with Torsin-1A (Homo sapiens) [9] it was -0.147; in assay [10] it was 0.336. This compound registered a composite z-score in assay [12] of 0.167. The z-score in assay [2] was -5.02 (inactive); in assay [3] it was -0.332 (inactive); in assay [4] it was 3.72 (inactive); in [5], 0.335 (inactive); in assay [11], 0.204 (inactive); in assay [13] it was 31.1 (active). In addition, the z-score is 28.4 (active) in assay [14]; 0.444 (inactive) in assay [15]; 7.23 (inactive) in [16]; -0.424 in assay [17]; -0.938 (inactive) in [18]; 0.298 (inactive) in assay [19]. Besides, the z-score in [20] turned out to be 1.44.

The values above are taken from PubChem BioAssay.
